{
  "source": "paper PMC11062922",
  "about": "(Nature Chemical Biology, 2023)",
  "key": {"CSNK2A1;CSNK2A3": {"tested_on": "CSNK2A1;CSNK2A3", "parameters": "species or system human, MV4-11 + K-562 + COLO205 + SK-N-BE2 + OVCAR-8", "settings": "read-out: apparent Kd, n = 1"}, "CSNK2A2": {"tested_on": "CSNK2A2", "parameters": "species or system human, MV4-11 + K-562 + COLO205 + SK-N-BE2 + OVCAR-8", "settings": "read-out: apparent Kd, n = 1"}, "AAK1": {"tested_on": "AAK1", "parameters": "species or system human, MV4-11 + K-562 + COLO205 + SK-N-BE2 + OVCAR-8", "settings": "read-out: apparent Kd, n = 1"}, "CLK1": {"tested_on": "CLK1", "parameters": "species or system human, MV4-11 + K-562 + COLO205 + SK-N-BE2 + OVCAR-8", "settings": "read-out: apparent Kd, n = 1"}, "CLK4": {"tested_on": "CLK4", "parameters": "species or system human, MV4-11 + K-562 + COLO205 + SK-N-BE2 + OVCAR-8", "settings": "read-out: apparent Kd, n = 1"}, "Q6ZSR9": {"target": "Q6ZSR9 (human, UniProt Q6ZSR9)", "sequence (Q6ZSR9 whole entry, looked up)": "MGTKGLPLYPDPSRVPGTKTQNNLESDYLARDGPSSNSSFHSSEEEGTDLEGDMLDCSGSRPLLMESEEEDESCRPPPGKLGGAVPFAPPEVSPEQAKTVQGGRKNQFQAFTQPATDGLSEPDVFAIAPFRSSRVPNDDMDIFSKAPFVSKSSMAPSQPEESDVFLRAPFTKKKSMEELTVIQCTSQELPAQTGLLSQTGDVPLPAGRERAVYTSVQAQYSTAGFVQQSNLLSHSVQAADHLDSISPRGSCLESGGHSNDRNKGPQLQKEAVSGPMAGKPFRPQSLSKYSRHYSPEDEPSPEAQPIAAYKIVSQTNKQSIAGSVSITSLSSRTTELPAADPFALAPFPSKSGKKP", "parameters": "species or system MV4-11 + K-562 + COLO205 + SK-N-BE2 + OVCAR-8", "settings": "read-out: apparent Kd, n = 1"}, "BMP2K": {"tested_on": "BMP2K", "parameters": "species or system human, MV4-11 + K-562 + COLO205 + SK-N-BE2 + OVCAR-8", "settings": "read-out: apparent Kd, n = 1"}, "MELK": {"tested_on": "MELK", "parameters": "species or system human, MV4-11 + K-562 + COLO205 + SK-N-BE2 + OVCAR-8", "settings": "read-out: apparent Kd, n = 1"}, "GAK": {"tested_on": "GAK", "parameters": "species or system human, MV4-11 + K-562 + COLO205 + SK-N-BE2 + OVCAR-8", "settings": "read-out: apparent Kd, n = 1"}, "GSK3A": {"tested_on": "GSK3A", "parameters": "species or system human, MV4-11 + K-562 + COLO205 + SK-N-BE2 + OVCAR-8", "settings": "read-out: apparent Kd, n = 1"}, "GSK3B": {"tested_on": "GSK3B", "parameters": "species or system human, MV4-11 + K-562 + COLO205 + SK-N-BE2 + OVCAR-8", "settings": "read-out: apparent Kd, n = 1"}, "NUAK1": {"tested_on": "NUAK1", "parameters": "species or system human, MV4-11 + K-562 + COLO205 + SK-N-BE2 + OVCAR-8", "settings": "read-out: apparent Kd; compound concentrations: 100 nM and 1000 nM (sheet 'Samples'), CATDS: 0.165743265872908; n = 1"}, "PAK4": {"tested_on": "PAK4", "parameters": "species or system human, MV4-11 + K-562 + COLO205 + SK-N-BE2 + OVCAR-8", "settings": "read-out: apparent Kd; compound concentrations: 100 nM and 1000 nM (sheet 'Samples'), CATDS: 2.65611791576283E-2; n = 1"}, "RET": {"tested_on": "RET", "parameters": "species or system human, MV4-11 + K-562 + COLO205 + SK-N-BE2 + OVCAR-8", "settings": "read-out: apparent Kd; compound concentrations: 100 nM and 1000 nM (sheet 'Samples'), CATDS: 3.1274331482211301E-2; n = 1"}, "SIK2": {"tested_on": "SIK2", "parameters": "species or system human, MV4-11 + K-562 + COLO205 + SK-N-BE2 + OVCAR-8", "settings": "read-out: apparent Kd; compound concentrations: 100 nM and 1000 nM (sheet 'Samples'), CATDS: 2.5744963506260699E-2; n = 1"}, "[1]": {"settings": "compound concentrations:100 nM and 1000 nM (sheet 'Samples')"}},
  "note": "Where two headings read alike, the source gives them in different places.",
  "data": [
    {"smiles": "COc1cc(Nc2ncc3c(C)nc(-c4cc5ccccc5[nH]4)n3n2)cc(OC)c1OC", "note": "[GW869516X]", "values": [
      {"measurement": "potency estimated from few doses", "setting": "CSNK2A1;CSNK2A3; compound concentrations: 100 nM and 1000 nM (sheet 'Samples'), CATDS: 0.461357463552929", "result": 78.3, "unit": "nM"},
      {"measurement": "potency estimated from few doses", "setting": "CSNK2A2; compound concentrations: 100 nM and 1000 nM (sheet 'Samples'), CATDS: 0.54570756078054605", "result": 55.8, "unit": "nM"}
    ]},
    {"smiles": "O=C1N=C(NCCCc2ccccc2)S/C1=C\\c1ccc2ncccc2c1", "note": "[RO4493941-000]", "values": [
      {"measurement": "potency estimated from few doses", "setting": "AAK1; compound concentrations: 100 nM and 1000 nM (sheet 'Samples'), CATDS: 6.7611203009870793E-2", "result": 1120, "unit": "nM"},
      {"measurement": "potency estimated from few doses", "setting": "CLK1; compound concentrations: 100 nM and 1000 nM (sheet 'Samples'), CATDS: 8.49411754848379E-2", "result": 528, "unit": "nM"},
      {"measurement": "potency estimated from few doses", "setting": "CLK4; compound concentrations: 100 nM and 1000 nM (sheet 'Samples'), CATDS: 0.15877377246004401", "result": 105, "unit": "nM"},
      {"measurement": "potency estimated from few doses", "setting": "CSNK2A1;CSNK2A3; compound concentrations: 100 nM and 1000 nM (sheet 'Samples'), CATDS: 0.35522502931524602", "result": 22, "unit": "nM"},
      {"measurement": "potency estimated from few doses", "setting": "CSNK2A2; compound concentrations: 100 nM and 1000 nM (sheet 'Samples'), CATDS: 0.347313618598384", "result": 22.8, "unit": "nM"},
      {"measurement": "potency estimated from few doses", "setting": "Q6ZSR9; compound concentrations: 100 nM and 1000 nM (sheet 'Samples'), CATDS: 7.1931032695021699E-2", "result": 898, "unit": "nM"}
    ]},
    {"smiles": "Cc1cc(-c2ccnc(Nc3cccc(C#N)c3)n2)cc(C)c1O", "note": "[GSK1440913A]", "values": [
      {"measurement": "potency estimated from few doses", "setting": "AAK1; compound concentrations: 100 nM and 1000 nM (sheet 'Samples'), CATDS: 0.22953291556049499", "result": 120, "unit": "nM"},
      {"measurement": "potency estimated from few doses", "setting": "BMP2K; compound concentrations: 100 nM and 1000 nM (sheet 'Samples'), CATDS: 0.10539472264710199", "result": 564, "unit": "nM"},
      {"measurement": "potency estimated from few doses", "setting": "Q6ZSR9; compound concentrations: 100 nM and 1000 nM (sheet 'Samples'), CATDS: 0.240078758272596", "result": 111, "unit": "nM"}
    ]},
    {"smiles": "Nc1nc(Nc2ccccc2)cc(-c2ccc3c(N)n[nH]c3c2)n1", "note": "[GSK2225749A]", "values": [
      {"measurement": "potency estimated from few doses", "setting": "AAK1; [1]", "result": 130, "unit": "nM"},
      {"measurement": "potency estimated from few doses", "setting": "BMP2K; [1]", "result": 554, "unit": "nM"},
      {"measurement": "potency estimated from few doses", "setting": "MELK; [1]", "result": 823, "unit": "nM"},
      {"measurement": "potency estimated from few doses", "setting": "Q6ZSR9; [1]", "result": 125, "unit": "nM"}
    ]},
    {"smiles": "CNCC#Cc1c(F)ccc2c1/C(=C/c1[nH]ccc1OC)C(=O)N2.Cl", "note": "[RO0281601-001]", "values": [
      {"measurement": "potency estimated from few doses", "setting": "AAK1; compound concentrations: 100 nM and 1000 nM (sheet 'Samples'), CATDS: 7.8599709029845199E-2", "result": 81.9, "unit": "nM"},
      {"measurement": "potency estimated from few doses", "setting": "BMP2K; compound concentrations: 100 nM and 1000 nM (sheet 'Samples'), CATDS: 0.12287640268831", "result": 36.8, "unit": "nM"},
      {"measurement": "potency estimated from few doses", "setting": "CSNK2A1;CSNK2A3; compound concentrations: 100 nM and 1000 nM (sheet 'Samples'), CATDS: 2.36611103564075E-2", "result": 1450, "unit": "nM"},
      {"measurement": "potency estimated from few doses", "setting": "CSNK2A2; compound concentrations: 100 nM and 1000 nM (sheet 'Samples'), CATDS: 2.8196939656964501E-2", "result": 832, "unit": "nM"},
      {"measurement": "potency estimated from few doses", "setting": "GAK; compound concentrations: 100 nM and 1000 nM (sheet 'Samples'), CATDS: 2.4779459392996701E-2", "result": 1240, "unit": "nM"},
      {"measurement": "potency estimated from few doses", "setting": "GSK3A; compound concentrations: 100 nM and 1000 nM (sheet 'Samples'), CATDS: 3.3017253821498199E-2", "result": 543, "unit": "nM"},
      {"measurement": "potency estimated from few doses", "setting": "GSK3B; compound concentrations: 100 nM and 1000 nM (sheet 'Samples'), CATDS: 2.9733635165772199E-2", "result": 717, "unit": "nM"},
      {"measurement": "potency estimated from few doses", "setting": "MELK; compound concentrations: 100 nM and 1000 nM (sheet 'Samples'), CATDS: 2.1569826245294601E-2", "result": 2070, "unit": "nM"},
      {"measurement": "potency estimated from few doses", "setting": "NUAK1", "result": 22.7, "unit": "nM"},
      {"measurement": "potency estimated from few doses", "setting": "PAK4", "result": 993, "unit": "nM"},
      {"measurement": "potency estimated from few doses", "setting": "Q6ZSR9; compound concentrations: 100 nM and 1000 nM (sheet 'Samples'), CATDS: 7.9611520405697994E-2", "result": 79.9, "unit": "nM"},
      {"measurement": "potency estimated from few doses", "setting": "RET", "result": 625, "unit": "nM"},
      {"measurement": "potency estimated from few doses", "setting": "SIK2", "result": 1090, "unit": "nM"}
    ]},
    {"smiles": "CN(C)CC(O)COc1ccc(Nc2nccc(-c3cnn4nc(N5CCOCC5)ccc34)n2)cc1", "note": "(centres unmarked) [GW767488X]", "values": [
      {"measurement": "potency estimated from few doses", "setting": "AAK1; [1]", "result": 23.6, "unit": "nM"},
      {"measurement": "potency estimated from few doses", "setting": "BMP2K; [1]", "result": 180, "unit": "nM"},
      {"measurement": "potency estimated from few doses", "setting": "CLK1; [1]", "result": 54.1, "unit": "nM"},
      {"measurement": "potency estimated from few doses", "setting": "CLK4; [1]", "result": 34.2, "unit": "nM"},
      {"measurement": "potency estimated from few doses", "setting": "CSNK2A1;CSNK2A3; [1]", "result": 105, "unit": "nM"},
      {"measurement": "potency estimated from few doses", "setting": "CSNK2A2; [1]", "result": 57.1, "unit": "nM"},
      {"measurement": "potency estimated from few doses", "setting": "GAK; [1]", "result": 378, "unit": "nM"},
      {"measurement": "potency estimated from few doses", "setting": "MELK; [1]", "result": 1490, "unit": "nM"},
      {"measurement": "potency estimated from few doses", "setting": "Q6ZSR9; [1]", "result": 29.6, "unit": "nM"}
    ]},
    {"smiles": "CNCc1ccc(-c2cc(-c3nc(-c4ccc(S(=O)(=O)C(C)C)cc4)cnc3N)on2)cc1", "note": "[VE-822]", "values": [
      {"measurement": "potency estimated from few doses", "setting": "AAK1; [1]", "result": 1850, "unit": "nM"},
      {"measurement": "potency estimated from few doses", "setting": "GSK3A; [1]", "result": 684, "unit": "nM"},
      {"measurement": "potency estimated from few doses", "setting": "GSK3B; [1]", "result": 810, "unit": "nM"},
      {"measurement": "potency estimated from few doses", "setting": "Q6ZSR9; [1]", "result": 1240, "unit": "nM"}
    ]}
  ]
}
